Where “and” joins values, the source holds several entries; their conditions need not be identical. Identical values can stand only once. The campaign covered roughly 5,500 compounds. About 2,000 (36%) were called active. Another 18% or so got no clear call; they are omitted. Rule as the data show it: active = normalized growth mostly below about 0.91 (no sharp cut-off); inconclusive = no clear call, values can overlap the other calls; inactive = mostly above about 0.92. This is one part of the list.
Assay: chemical genetic growth profiling, strain panel (AID 1159580);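 also: tested at 20 µM; growth read once vehicle control cultures reached saturation at 30 °C; 1 = growth at the plate median or of vehicle wells; lower values mean less growth of the strain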
Conditions: S. cerevisiae deletion strains, growth OD

Measured: normalized growth

CC12CC3CC(C)(C1)CC(N)(C3)C2
inactive: locus YAL013W, strain DEP1, stronger effect = lower value 1 and 0.983 | locus YAL021C, strain ccr4, stronger effect = lower value 1 | locus YAL026C, strain drs2, stronger effect = lower value 0.99 | locus YAL030W, strain snc1, stronger effect = lower value 0.976 | locus YAL040C, strain CLN3, stronger effect = lower value 1.06 | locus YBL061C, strain skt5, stronger effect = lower value 0.977 | locus YBR009C, strain hhf1, stronger effect = lower value 0.993 | locus YBR021W, strain FUR4, stronger effect = lower value 1.02 | locus YBR023C, strain chs3, stronger effect = lower value 0.985 | locus YBR171W, strain sec66, stronger effect = lower value 0.98 | locus YBR229C, strain ROT2, stronger effect = lower value 0.997 | locus YBR231C, strain swc5, stronger effect = lower value 0.963 | locus YBR279W, strain paf1, stronger effect = lower value 0.981 | locus YCL011C, strain gbp2, stronger effect = lower value 1.01 | locus YCL016C, strain dcc1, stronger effect = lower value 1.01 | locus YCL029C, strain bik1, stronger effect = lower value 1.02 | locus YCL061C, strain MRC1 (second series), stronger effect = lower value 0.994 | locus YCL061C, strain MRC1, stronger effect = lower value 0.989 | locus YCL069W, strain vba3, stronger effect = lower value 0.992 | locus YCR088W, strain abp1, stronger effect = lower value 0.982 | locus YDL005C, strain med2, stronger effect = lower value 0.988 | locus YDL035C, strain GPR1, stronger effect = lower value 0.999 | locus YDL040C, strain nat1, stronger effect = lower value 0.986 | locus YDL074C, strain BRE1, stronger effect = lower value 1.03 | locus YDL101C, strain DUN1, stronger effect = lower value 1.02 | locus YDL134C, strain PPH21, stronger effect = lower value 1 | locus YDL185W, strain tfp1, stronger effect = lower value 1.01 | locus YDL192W, strain arf1, stronger effect = lower value 1.01 | locus YDR001C, strain nth1, stronger effect = lower value 0.999 | locus YDR069C, strain doa4, stronger effect = lower value 0.983 | locus YDR101C, strain arx1, stronger effect = lower value 1.01 | locus YDR137W, strain rgp1, stronger effect = lower value 1.01 | locus YDR150W, strain NUM1, stronger effect = lower value 0.996 and 1 | locus YDR159W, strain sac3, stronger effect = lower value 0.962 | locus YDR162C, strain NBP2, stronger effect = lower value 1.01 | locus YDR195W, strain ref2 0.94 | locus YDR297W, strain sur2, stronger effect = lower value 0.988 | locus YDR318W, strain mcm21, stronger effect = lower value 1.02 | locus YDR334W, strain swr1, stronger effect = lower value 1.01 | locus YDR335W, strain msn5, stronger effect = lower value 0.986 | locus YDR363W, strain ESC2, stronger effect = lower value 0.959 | locus YDR388W, stronger effect = lower value 1.01 | locus YDR392W, strain spt3, stronger effect = lower value 0.993 | locus YDR502C, strain sam2, stronger effect = lower value 1.01 | locus YEL003W, strain gim4, stronger effect = lower value 0.986 | locus YEL037C, strain rad23, stronger effect = lower value 0.981 | locus YEL061C, strain CIN8 (second series), stronger effect = lower value 0.971 | locus YEL061C, strain CIN8, stronger effect = lower value 1 | locus YER002W, strain NOP16, stronger effect = lower value 1.02 | locus YER015W, strain faa2, stronger effect = lower value 0.998 | locus YER016W, strain bim1, stronger effect = lower value 0.979 | locus YER110C, stronger effect = lower value 1 | locus YER111C, strain swi4, stronger effect = lower value 0.983 | locus YER155C, strain BEM2 (second series), stronger effect = lower value 0.989 | locus YER155C, strain BEM2, stronger effect = lower value 1.01 | locus YER167W, strain BCK2, stronger effect = lower value 1.01 | locus YFR010W, strain ubp6, stronger effect = lower value 0.988 | locus YGL078C, strain dbp3, stronger effect = lower value 0.999 | locus YGL086W, strain mad1, stronger effect = lower value 0.988 | locus YGL167C, strain pmr1, stronger effect = lower value 1.01 | locus YGL173C, strain kem1, stronger effect = lower value 0.957 | locus YGL227W, strain vid30, stronger effect = lower value 0.994 | locus YGL240W, strain doc1, stronger effect = lower value 0.966 | locus YGL248W, strain PDE1, stronger effect = lower value 0.999 | locus YGL253W, strain hxk2, stronger effect = lower value 0.977 | locus YGR078C, strain PAC10, stronger effect = lower value 1.02 and 0.97 | locus YGR135W, strain pre9, stronger effect = lower value 1.01 | locus YGR229C, strain SMI1, stronger effect = lower value 1.02 | locus YGR252W, strain gcn5, stronger effect = lower value 0.968 | locus YHR013C, strain ard1, stronger effect = lower value 0.983 | locus YHR027C, strain rpn1, stronger effect = lower value 0.995 | locus YHR030C, strain SLT2, stronger effect = lower value 1.01 and 0.993 | locus YHR079C, strain IRE1 (second series), stronger effect = lower value 1.01 | locus YHR079C, strain IRE1, stronger effect = lower value 0.965 | locus YHR094C, strain hxt1, stronger effect = lower value 1.01 | locus YHR129C, strain ARP1, stronger effect = lower value 1.02 | locus YHR142W, strain chs7, stronger effect = lower value 0.963 | locus YHR200W, strain rpn10, stronger effect = lower value 1 | locus YIL066C, strain RNR3, stronger effect = lower value 1.01 | locus YIL073C, strain SPO22, stronger effect = lower value 1.09 | locus YIL125W, strain kgd1, stronger effect = lower value 1 | locus YIR030C, strain dcg1, stronger effect = lower value 1.01 | locus YJL092W, strain hpr5, stronger effect = lower value 0.983 | locus YJL095W, strain BCK1 (second series), stronger effect = lower value 0.985 | locus YJL095W, strain BCK1, stronger effect = lower value 1.04 and 1 | locus YJL115W, strain asf1, stronger effect = lower value 0.976 | locus YJL129C, strain trk1, stronger effect = lower value 0.958 | locus YJL134W, strain LCB3, stronger effect = lower value 0.999 | locus YJL154C, strain vps35, stronger effect = lower value 0.972 | locus YJL164C, strain tpk1, stronger effect = lower value 1.01 | locus YJL166W, strain qcr8, stronger effect = lower value 0.984 | locus YJL168C, strain set2, stronger effect = lower value 1 | locus YJL187C, strain SWE1 (second series), stronger effect = lower value 1.02 | locus YJL187C, strain SWE1, stronger effect = lower value 0.992 | locus YJR043C, strain POL32, stronger effect = lower value 1.01 | locus YJR066W, strain TOR1, stronger effect = lower value 0.923

— PubChem BioAssay AID1159580 (chemical genetic matrix, 2015)
